Bioassay records as filed in PubChem BioAssay.
MITF primary – inhibitors of human MITF. O75030. inhibition, % at 2.6 µM. AlphaScreen MITF homodimerization, bead proximity signal. AID 1259374. actives 0.91% (n = 650,000); in the data active = inhibition above about 50%;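 note: 0% = vehicle wells with protein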
GPR151 activ – activates the human receptor GPR151; Q8TDV0; PathHunter beta-arrestin GPR151 cells, luminescence; activation, % at 11.2 µM; actives 1% (n = 650,000); AID 1508602; in the data active = activation above about 4.9%;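 note: 0% = median of compound wells and 100% = cells with positive control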
TEAD-YAP block – TEAD-YAP interaction inhibition; HEK-TIYL cells, TEAD-Gal4/YAP UAS-luciferase luminescence; inhibition, % at 9.12 µM; actives 1.4% (n = 640,000); AID 1259422; in the data active = inhibition above about 32%;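 note: 0% = median of test compound wells and 100% = reference inhibitor wells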
FBW7 activator – activators of human E3 ligase FBW7; Q969H0; AlphaScreen FBW7–phospho-cyclin E peptide binding, activator screen; normalized activity (activation), % at 26.1 µM; actives 0.13% (n = 650,000); in the data active = normalized activity above about 1.9%;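 note: purified mutant Fbw7 with reduced substrate affinity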
Target sequence (Q969H0 whole entry, looked up): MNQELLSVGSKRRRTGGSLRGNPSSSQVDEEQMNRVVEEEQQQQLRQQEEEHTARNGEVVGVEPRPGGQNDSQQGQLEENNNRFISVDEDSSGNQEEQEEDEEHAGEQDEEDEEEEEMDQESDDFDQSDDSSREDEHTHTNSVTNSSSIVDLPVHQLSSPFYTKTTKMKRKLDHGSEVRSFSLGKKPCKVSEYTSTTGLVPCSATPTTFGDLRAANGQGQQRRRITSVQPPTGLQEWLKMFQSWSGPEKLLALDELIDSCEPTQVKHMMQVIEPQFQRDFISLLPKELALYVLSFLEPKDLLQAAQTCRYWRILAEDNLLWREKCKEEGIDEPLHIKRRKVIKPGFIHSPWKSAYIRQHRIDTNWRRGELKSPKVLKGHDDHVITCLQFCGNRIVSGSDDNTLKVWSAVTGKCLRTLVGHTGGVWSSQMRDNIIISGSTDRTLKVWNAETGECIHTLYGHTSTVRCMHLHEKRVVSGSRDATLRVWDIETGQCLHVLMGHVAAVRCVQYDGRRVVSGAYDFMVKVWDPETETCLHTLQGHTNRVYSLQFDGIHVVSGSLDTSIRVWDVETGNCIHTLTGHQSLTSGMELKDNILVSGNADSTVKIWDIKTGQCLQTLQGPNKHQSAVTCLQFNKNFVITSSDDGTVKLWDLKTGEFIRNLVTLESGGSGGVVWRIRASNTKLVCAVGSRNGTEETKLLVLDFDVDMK
An asterisk follows results filed as active; . = no result shown. Only some compounds are listed: those with a hit (about 3.5% of all), similar ones and a draw of the others.

SMILES	MITF primary	GPR151 activ	TEAD-YAP block	FBW7 activator
CC[C@]1(O)C[C@H]2CN(CCc3c([nH]c4ccccc34)[C@H](C)[C@H]2c2cc3c(cc2OC)N(C=O)[C@H]2[C@@](O)(C(=O)OC)[C@H](C)[C@]4(CC)C=CCN5CC[C@]32[C@@H]54)C1	4	2	56*	0
CCN(CC)C(=O)C1CCCN(c2nc(NCCN3CCOCC3)c3ncn(-c4ccsc4)c3n2)C1 (stereo unspecified)	12	1	36*	0
Brc1ccc(Oc2ccc(Oc3ccc(Br)cc3)cc2)cc1	-1	0	3	0
OCCN1CCN(Cc2ccc(OCc3ccccc3)cc2)CC1	28	1	10	0
CCNc1nc(NCC)n2c(SCC(=O)c3ccc(OC)cc3)nnc2n1	-6	1	-2	0
CC(=O)c1ccc(OCCCCN2CCCC2)cc1	19	2	-6	0
COc1ccc(OC)c(NC(=O)CCc2nnc3ccc(N4CCCCC4)nn23)c1	4	2	2	0
CCc1nc(SCC(=O)NCc2cccs2)c2c(C)c(C)sc2n1	4	0	-6	8.1*
O=C(Nc1cccc(-c2nc3ccccc3[nH]2)c1)c1cc(=O)c2ccccc2o1	-9	0	41*	2
Cc1cc(OCC(=O)Nc2ccccc2CO)cc(C)c1Cl	2	2	-4	0
CC1CCN(Cc2cc(COC(C)C)c3cccnc3c2O)CC1	85*	-3	15	-1
COC(=O)C1=CN(C(C)C)C=C(C(=O)OC)C1c1ccc(OC)c(O)c1	-4	0	0	0
Oc1ccccc1CNc1ccc2c(c1)OCCO2	5	0	-19	0
Cc1ccc(S(=O)(=O)NC(=O)Nc2cc(C)no2)cc1	-3	0	10	0
CC1C=CCC2C(=O)N(c3ccc([N+](=O)[O-])cc3)C(=O)C12 (stereo unspecified)	5	2	0	0
Oc1ccc(CCNc2nc(Nc3ccc4ncccc4c3)nc3c2ncn3-c2ccsc2)cc1	2	-1	56*	0
Cc1ccc2cc3c(N)c(C(=O)Nc4ccc5c(c4)OCCO5)sc3nc2c1	9	-1	71*	0
CCOC(=O)c1ccc(N2CCN(Cc3ccc4c(c3)OCO4)CC2)c(NC(=O)Nc2ccc(Cl)cc2)c1	-4	1	-48	0
CCOC(=O)CC1COCCN1Cc1cn[nH]c1-c1ccc2cc(OC)ccc2c1 (stereo unspecified)	13	0	46*	0
O=C(COc1ccc(Cl)cc1)Nc1nccs1	1	-3	19	0
CC(C)(O)C(=O)/C=C/c1cccc([N+](=O)[O-])c1	0	-1	48*	0
Cc1cc2ccccc2c(=O)n1CC(=O)Nc1ccccn1	-2	2	6	0
COc1ccccc1-n1c(SCC(=O)Nc2nccs2)nnc1-c1ccncc1	10	-2	62*	0
CCOc1ccc(Nc2nc(-c3sc(C)nc3C)cs2)cc1	6	-1	41*	0
CCc1ccccc1OCC(=O)OCC(=O)NC(N)=O	-6	1	2	0
SMILES	MITF primary	GPR151 activ	TEAD-YAP block	FBW7 activator
CN(C)c1c(N)c(=O)oc2ccccc12	3	0	0	0
COC(=O)c1cc(CNC(=O)c2cncs2)cc(NC(=O)Cc2ccccc2)c1	-3	0	-13	0
CC(C)n1cnc2c(NCc3nc4ccccc4[nH]3)nc(N3CCN(c4ccccn4)CC3)nc21	14	2	72*	0
O=S(=O)(c1ccc(F)cc1)N(CCCN1CCOCC1)Cc1cccs1	28	1	-8	0
CCOc1cc(/C=C2/NC(=O)NC2=O)c(Br)cc1O	-28	0	44*	0
c1cn(CCCNc2cc(-c3ccc(OC4CCCCO4)cc3)ncn2)cn1 (stereo unspecified)	20	-1	50*	0
CCOC(=O)c1ccccc1NC(=O)c1sc(N)c(C(=O)OCC)c1C	22	1	54*	0
O=C(COC(=O)c1cc(O)[nH]c(=O)c1)Nc1cc(C(F)(F)F)ccc1Cl	15	2	-1	0
c1ccc2c(-c3cc(NC4CC4)ncn3)csc2c1	13	-1	35*	0
Cc1nc(Nc2cc(Nc3ccccn3)c(C(F)(F)F)cn2)cc(-c2cncnc2)n1	16	0	32*	0
O=C(NCC(c1ccco1)N1CCOCC1)C(=O)NC1CCCCC1 (stereo unspecified)	-7	1	5	0
Cc1cc(-c2ccc(N=Nc3ccc4c(S(=O)(=O)O)cc(S(=O)(=O)O)c(N)c4c3O)c(C)c2)ccc1N=Nc1ccc2c(S(=O)(=O)O)cc(S(=O)(=O)O)c(N)c2c1O	78*	0	.	0
